Screening data from PubChem.
TWEAK-Fn14 inh = TWEAK-Fn14 signaling inhibition. 360,000 compounds, 2% hits. AID 1159606. inhibition, % at 10 µM. TWEAK-stimulated Fn14 reporter cells, luciferase luminescence, 8 h; in the data active = inhibition above about 50%
EBV LMP1 NFkB = inhibitors of Epstein-Barr LMP1-induced NF-kappaB reporter; LMP1-induced NF-kappaB luciferase reporter cells, luminescence; inhibition, % at 12.5 µM; 350,000 compounds, 0.69% hits; in the data active = inhibition above about 41%; inconclusive = no clear call, values can overlap the other calls;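 also: 0% = neutral control wells and 100% = reference inhibitor control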
HSF1 inh = HSF1 inhibition. 300,000 compounds, 0.77% hits. AID 2098. NIH3T3-HGL HSE-luciferase, MG132-induced, luminescence 8 h; stronger effect = lower value. activity change, negative = inhibition, % at 7.5 µM (by protocol);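 active = more than half of replicate wells show activity change below -50%, luminescence cut by over half; inconclusive = some wells, but at most half, below -50%; inactive = no replicate well below -50%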;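 also: luciferase reports HSF-1 transcriptional activity via heat shock element; 0% = median of DMSO wells and -100% = zero luminescence signal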
TROY signal inh = blocks TROY-dependent signaling in reporter cells; Q293 LMP1-TROYcd NF-kB luciferase reporter, 4 h; inhibition, % at 10 µM; 360,000 compounds, 0.98% hits; AID 1347056;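 active = compounds whose plate-normalised and pattern-corrected inhibition of the luciferase reporter signal at the single screening dose is 50% or more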
HSF1 activator = increases HSF-1 driven luciferase reporter signal; AID 504408; 300,000 compounds, 1.7% hits; activation, % at 9 µM; NIH3T3-HGL HSF-1 luciferase reporter, MG132, 8 h; 100% = twice DMSO control signal;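 active = mean replicate activation of at least 50% with a set share of replicates each reaching 50%; inconclusive = only one of those two conditions met; inactive = mean below 50% and too few replicates reaching it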;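 also: 0% = median of the neutral control wells and 100% = twice that signal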
HSP90 refold inh = HSP90 refolding inhibition in rabbit reticulocyte lysate. luciferase refolding luminescence, 3 h. inhibition, % at 5.6 µM. 290,000 compounds, 0.91% hits;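 active = inhibition above the screen-wide mean plus 3 SD, computed separately per campaign, cut at about 16% in these data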;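 also: 0% = DMSO wells and 100% = 60 µM geldanamycin wells; inhibitors lower the luminescence because luciferase stays unfolded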
Active calls of the source: *; ? = inconclusive; nt = not tested or not shown. In the library only some 4.7% were active in any assay of this set; here they are far more common.

SMILES	TWEAK-Fn14 inh	EBV LMP1 NFkB	HSF1 inh	TROY signal inh	HSF1 activator	HSP90 refold inh
COc1ccc(/C=C/C(=O)NC(=S)Nc2ccc(S(=O)(=O)Nc3cc(OC)ncn3)cc2)cc1	9.1	3.9	nt	-11.0	nt	-1.7
Nc1nc(-c2ccc3ccccc3c2)cs1	-27.4	-32.6	18.2	-63.2	67.3*	-2.6
CCOc1ccc(C(=O)NCCCCNC(=O)c2ccc(OCC)cc2)cc1	-14.6	-14.8	17.6	6.7	24.3	-1.5
Cc1cccc(/C(N)=N/OC(=O)c2ccoc2C)c1	-12.8	-41.6	34.1	-36.1	84.9*	5.9
CCN(CC)c1ncccc1C(=O)NCc1cccs1	2.7	-6.8	-2.3	-15.9	2.1	-2.0
COc1ccc(-c2nc(CN3CCN(c4ncnc5ccccc45)CC3)c(C)o2)c(OC)c1	59.0*	16.9	-11.8	29.3	-2.1	2.2
C/C(CCc1oc2c(Br)cc(Br)cc2c1-c1ccc(C)o1)=N\O	27.8	-2.1	39.7	19.5	79.6*	1.7
Cc1ccc(-c2[nH]c3ccccc3c2C(C[N+](=O)[O-])c2ccco2)cc1 (stereo not given)	27.0	-6.4	27.5	30.6	70.2*	0.9
Cc1ccc(NC(=O)c2sc3nc(C)cc(C)c3c2N)cc1	-3.0	-27.0	13.7	-37.9	23.3	-3.1
CC(O/N=C\c1ccccc1O)C(=O)Nc1ccccc1C(=O)N1CCOCC1 (stereo not given)	-4.3	-3.7	-57.6*	-20.8	-68.6	1.7
c1ccc(COc2ccc(OCCN3CCCC3)cc2)cc1	10.6	-5.2	3.6	-49.3	8.1	-1.8
CSc1nc2ccc(NS(=O)(=O)c3ccc(CNC(C)=O)cc3)cc2s1	10.8	9.5	nt	5.0	nt	nt
CC(=O)Nc1ccc(CN2C(=O)C(C)(C)ON=C2c2ccc(C(F)(F)F)cc2)cc1	-2.8	nt	nt	-13.1	nt	nt
Cc1ccccc1NC(=S)c1nc2ccccc2[nH]1	-26.0	-12.2	33.4	-80.8	67.0*	-2.3
COc1cc(/C=N/NC(=O)c2cc(-c3ccc4c(c3)OCO4)n[nH]2)ccc1O	51.1*	-5.0	7.1	-14.7	12.4	1.6
COc1ccc(NC2=C(C(C)=O)C(c3ccc(OC)c(OC)c3)C(C(C)=O)C(C)(O)C2)cc1 (stereo not given)	53.7*	5.0	-4.3	38.5	19.6	2.0
CCCNC(=O)C1(C)CCCN(CC(=O)c2ccc3c(c2)OCCO3)C1 (stereo not given)	10.7	nt	nt	-0.3	nt	nt
COc1ccc(/C=C2\C(=O)OCc3cc(OC)c(OC)cc32)cc1OC	-20.5	1.0	-3.1	-21.4	0.6	2.5
Cn1nnnc1Sc1ncnc2scc(-c3ccccc3Br)c12	38.6	10.4	nt	29.9	nt	nt
Cc1ccc(Cl)cc1-c1cc(C(=O)NCC2CCCCC2)[nH]n1	-37.5	nt	nt	24.8	nt	nt
CCCCNCc1nc2ccccc2c(=O)[nH]1	0.1	-1.1	17.1	-5.6	6.6	-5.5
CCC(C(=O)Nc1ccc2c(c1)OCCO2)n1nnc2ccccc2c1=O (stereo not given)	5.3	10.7	10.5	-44.4	12.4	0.8
NNc1nc(-c2ccccc2Cl)c2cc(Br)ccc2n1	28.2	28.7	10.3	86.5*	46.8	4.4
COc1ccc(C(=O)/C=C/C(=O)N(CC(=O)NC2CCCCC2)Cc2ccc(F)cc2)c(O)c1	84.9*	25.1	?	89.5*	8.3	-1.9
Cc1ccc(CNC(=S)NCc2ccncc2)cc1	14.3	-3.7	nt	28.0	nt	3.5
SMILES	TWEAK-Fn14 inh	EBV LMP1 NFkB	HSF1 inh	TROY signal inh	HSF1 activator	HSP90 refold inh
CC(CC1C(C#N)=C(N)SC(N)=C1C#N)c1ccccc1 (stereo not given)	-1.7	0.4	nt	50.4*	nt	3.7
CS(=O)(=O)c1nc(S(=O)(=O)c2ccc(Cl)cc2)c(N2CCN(CCO)CC2)s1	1.0	2.3	-2.4	-6.0	-9.3	-2.0
Clc1ccc(-c2ccnc(Oc3ccc4ccccc4c3)n2)cc1	-7.5	56.6*	5.1	-21.1	-3.6	1.5
Cc1nc2ccc(NC(=O)c3sccc3C)cc2s1	-11.2	-12.5	29.7	nt	60.9*	-2.0
Nc1cccc2c1C(=O)N(CCOc1ccc(F)cc1)C2=O	-5.0	-19.8	38.6	-36.5	62.2*	7.8
COc1ccc(C2c3c(ncn(CCCO)c3=N)Oc3ccc4ccccc4c32)cc1 (stereo not given)	-30.9	-3.5	16.3	-8.0	58.4*	-0.4
CCOC(=O)CC1CCCCN1C(=O)c1cc(COc2cccc3cnccc23)on1 (stereo not given)	62.4*	33.0	-2.1	44.4	-10.3	1.9
N=c1c2c(-c3ccccc3)c(-c3ccccc3)n(Cc3ccco3)c2ncn1CCCn1ccnc1	-5.3	-51.1	5.9	-1.1	2.9	2.2
CN(Cc1ccccc1)C(=O)c1cccc(NC(=O)Cc2ccc(NC(=O)C3CCN(C(=O)CCc4ccccc4)CC3)cc2)c1	84.7*	11.3	nt	56.5*	nt	nt
CN(CCc1ccccc1)c1cc2c(c3c1ccn3C)C1CCC2C1 (stereo not given)	16.2	nt	nt	-3.6	nt	nt
O=C(CCl)Nc1ccc(N=Nc2ccccc2)cc1	-9.9	-22.9	56.0	-64.2	67.7*	2.3
CC(C)NCC(O)COc1cccc2ccccc12 (stereo not given)	-25.3	51.8*	17.8	-1.6	2.0	nt
O=C(O)Cc1ccc(C(=O)c2ccccc2)s1	3.7	1.9	-0.3	-4.6	-9.0	-3.5
COCCn1c(C)cc(C2=NNC(=Nc3ccc(Cl)cc3Cl)SC2)c1C	7.5	15.5	-10.6	-10.1	-9.2	9.1
C=CCOc1ccc2c(c1)CCC1C2CCC2(C)C(O)C(O)CC12 (stereo not given)	-22.1	-23.0	nt	-36.8	nt	nt
CCN(CC)C(=O)Oc1ccc2c(=O)c(-c3ccc(OC)cc3)coc2c1	20.1	-4.1	26.7	22.3	38.8	-4.5
COc1ccccc1-c1cccc([C@@H]2C[C@H]3[C@H](CON3C)CN2C(C)=O)c1	-1.9	3.9	nt	1.7	nt	nt
CCN(CC)S(=O)(=O)c1cccc(NC(=O)CC2CCCC2)c1	-6.4	4.0	-3.5	-20.4	9.5	-5.8
COc1ccc(/C=C/C(=O)c2ccccc2)c(OC)c1	-32.8	-8.2	30.6	-69.3	72.2*	-0.9
